# Measured values taken from PubChem BioAssay (NCI).
# About 79,000 compounds went through this panel and 15% of them were active in at least one assay; those are over-represented in the sample as a whole. A number with no mark means an inactive call. The source made the active and inactive calls. Rule as the data show it: active = growth inhibition above about 70%; inactive = the rest.
# Assays:
# [1] = NCI Yeast Anticancer Drug Screen. Data for the rad52 strain (AID 147);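 also: 0% = growth of vehicle-treated control cultures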; settings: S. cerevisiae rad52 mutant growth inhibition, hits give high values
# Procedure, shortened: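 Here a repair-compromised yeast strain receives each compound; its growth is then quantified and normalised to vehicle-only controls.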
# [2] = NCI Yeast Anticancer Drug Screen. Data for the wt1 strain (AID 149);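 also: 0% = growth of vehicle-treated wt1 cultures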; settings: S. cerevisiae wt1 strain (SPY 50644) growth inhibition, hits give high values
# Procedure, shortened: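 Using yeast strain wt1, compound-induced growth inhibition was determined against vehicle-treated cultures.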
# [3] = NCI Yeast Anticancer Drug Screen. Data for the rad50EPP+ strain (AID 151);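 also: 0% = growth of vehicle-treated control cultures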; settings: S. cerevisiae rad50 mutant strain, hits give high values
# Procedure, shortened: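 Read-out is yeast growth inhibition relative to vehicle; cells used were the rad50EPP+ strain.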
# [4] = NCI Yeast Anticancer Drug Screen. Data for the mgt1 strain (AID 153); settings: S. cerevisiae mgt1 mutant growth inhibition, hits give high values
# Procedure, shortened: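 Measured: inhibition of mgt1 yeast growth by compound, normalized to vehicle-treated cultures.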
# [5] = NCI Yeast Anticancer Drug Screen. Data for the rad50 strain (AID 155);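 also: 0% = growth of vehicle-only cultures of the same strain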; settings: S. cerevisiae rad50 strain growth inhibition, hits give high values
# Procedure, shortened: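 Relative growth inhibition (compound vs vehicle) was measured in yeast with a defined repair-gene alteration.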
# [6] = NCI Yeast Anticancer Drug Screen. Data for the mec2-1 strain (AID 157); settings: S. cerevisiae mec2-1 strain, hits give high values
# Procedure, shortened: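 Using mec2-1 yeast: add compound, measure growth, express inhibition versus vehicle-treated cultures.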
# [7] = NCI Yeast Anticancer Drug Screen. Data for the rad14 strain (AID 159);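 also: 0% = growth of vehicle-treated control cultures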; settings: S. cerevisiae rad14 strain growth inhibition, hits give high values
# Procedure, shortened: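 Screen for anticancer potential: a yeast strain altered in DNA damage repair is grown with compound, and reduced growth is quantified against vehicle controls.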
# [8] = NCI Yeast Anticancer Drug Screen. Data for the sgs1 mgt1 strain (AID 161);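 also: 0% = growth of cultures given vehicle only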; settings: S. cerevisiae sgs1 mgt1 strain, hits give high values
# Procedure, shortened: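 This yeast growth screen uses a strain with defined DNA-repair lesions; compound-treated growth is compared with vehicle-treated growth.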
# [9] = NCI Yeast Anticancer Drug Screen. Data for the CLN2oe strain (AID 163);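 also: 0% = growth of vehicle-only control cultures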; settings: S. cerevisiae CLN2oe strain, hits give high values
# Procedure, shortened: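 Whole-cell yeast growth assay. A strain engineered for altered cell-cycle control received compound, and inhibition relative to vehicle-treated cultures was recorded.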
# [10] = NCI Yeast Anticancer Drug Screen. Data for the cln2 rad14 strain (AID 165);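 also: 0% = growth equal to vehicle treated cultures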; settings: S. cerevisiae cln2 rad14 strain, hits give high values
# Procedure, shortened: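 Yeast strain cln2 rad14, bearing defects in cell cycle control and DNA repair, serves as the test system; values reflect growth inhibition compared with vehicle.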
# [11] = NCI Yeast Anticancer Drug Screen. Data for the bub3 strain (AID 167); settings: S. cerevisiae bub3 mutant strain, hits give high values
# Procedure, shortened: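 Screening used yeast with an engineered genetic alteration affecting cell cycle control. Compound-exposed cultures were compared with vehicle cultures, and reduced growth was taken as inhibition.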
# [12] = NCI Yeast Anticancer Drug Screen. Data for the wt2 strain (AID 169);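 also: 0% = growth of vehicle-treated yeast cultures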; settings: S. cerevisiae wt2 strain growth inhibition, hits give high values
# Procedure, shortened: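 Treated yeast vs. vehicle-treated yeast: growth inhibition determined.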
# [13] = NCI Yeast Anticancer Drug Screen. Data for the mlh1 strain (AID 171);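 also: 0% = growth of vehicle-treated control cultures of the same strain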; settings: S. cerevisiae mlh1 strain growth inhibition, hits give high values
# Procedure, shortened: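 A yeast strain with a defined genetic lesion serves as the test organism. Cultures receive compound or vehicle, and growth is measured.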
# [14] = NCI Yeast Anticancer Drug Screen. Data for the sgs1 strain (AID 173);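 also: 0% = growth of vehicle-only control cultures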; settings: S. cerevisiae sgs1 mutant, hits give high values
# Procedure, shortened: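 A genetically defined yeast mutant is incubated with the test compound, and its growth is compared to that of the same strain given vehicle.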
# [15] = NCI Yeast Anticancer Drug Screen. Data for the mlh1 rad18 strain (AID 175); settings: S. cerevisiae mlh1 rad18 strain growth inhibition, hits give high values
# Procedure, shortened: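 Steps: expose repair-defective yeast to compound; measure growth; express inhibition against vehicle-treated controls.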
# [16] = NCI Yeast Anticancer Drug Screen. Data for the rad18 strain (AID 177); settings: S. cerevisiae rad18 mutant growth inhibition, hits give high values
# Procedure, shortened: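 Measured value is growth inhibition of a yeast strain bearing a DNA repair alteration, referenced to vehicle-treated cells.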
# [17] = at 5.0 µM (retest, dose inferred, filed as 0.5)
# [18] = at 50.0 µM (retest, dose inferred, filed as 5.0)
structure (smiles),measurement,setting,value
O=C(/C=C/c1ccsc1)c1cccs1,growth inhibition,[1]; at 1.2 µM,-16%
same,growth inhibition,[1]; at 3.7 µM,-18%
same,growth inhibition,[1]; at 11.0 µM,-9%
same,growth inhibition,[1]; at 33.0 µM,-12%
same,growth inhibition,[1]; at 100.0 µM,82% (active)
same,growth inhibition,[2]; at 1.2 µM,-33%
same,growth inhibition,[2]; at 3.7 µM,-41%
same,growth inhibition,[2]; at 11.0 µM,-35%
same,growth inhibition,[2]; at 33.0 µM,-35%
same,growth inhibition,[2]; at 100.0 µM,17%
same,growth inhibition,[3]; at 1.2 µM,5%
same,growth inhibition,[3]; at 3.7 µM,11%
same,growth inhibition,[3]; at 11.0 µM,21%
same,growth inhibition,[3]; at 33.0 µM,54%
same,growth inhibition,[3]; at 100.0 µM,95% (active)
same,growth inhibition,[4]; at 1.2 µM,3%
same,growth inhibition,[4]; at 3.7 µM,-2%
same,growth inhibition,[4]; at 11.0 µM,-4%
same,growth inhibition,[4]; at 33.0 µM,10%
same,growth inhibition,[4]; at 100.0 µM,92% (active)
same,growth inhibition,[5]; at 1.2 µM,21%
same,growth inhibition,[5]; at 3.7 µM,19%
same,growth inhibition,[5]; [17],-15%
same,growth inhibition,[5]; at 11.0 µM,22%
same,growth inhibition,[5]; at 33.0 µM,27%
same,growth inhibition,[5]; [18],11%
same,growth inhibition,[5]; at 50.0 µM,46.6%
same,growth inhibition,[5]; at 100.0 µM,92% (active)
same,growth inhibition,[6]; at 1.2 µM,-3%
same,growth inhibition,[6]; at 3.7 µM,-7%
same,growth inhibition,[6]; [17],4%
same,growth inhibition,[6]; at 11.0 µM,-2%
same,growth inhibition,[6]; at 33.0 µM,8%
same,growth inhibition,[6]; [18],11%
same,growth inhibition,[6]; at 50.0 µM,19.9%
same,growth inhibition,[6]; at 100.0 µM,98% (active)
same,growth inhibition,[7]; at 1.2 µM,3%
same,growth inhibition,[7]; at 3.7 µM,0%
same,growth inhibition,[7]; at 11.0 µM,-8%
same,growth inhibition,[7]; at 33.0 µM,9%
same,growth inhibition,[7]; at 100.0 µM,87% (active)
same,growth inhibition,[8]; [17],-1%
same,growth inhibition,[8]; [18],33%
same,growth inhibition,[8]; at 50.0 µM,66.6%
same,growth inhibition,[9]; at 1.2 µM,4%
same,growth inhibition,[9]; at 3.7 µM,14%
same,growth inhibition,[9]; at 11.0 µM,3%
same,growth inhibition,[9]; at 33.0 µM,5%
same,growth inhibition,[9]; at 100.0 µM,84% (active)
same,growth inhibition,[10]; [17],37%
same,growth inhibition,[10]; [18],42%
same,growth inhibition,[10]; at 50.0 µM,4.55%
same,growth inhibition,[11]; at 1.2 µM,1%
same,growth inhibition,[11]; at 3.7 µM,28%
same,growth inhibition,[11]; [17],-11%
same,growth inhibition,[11]; at 11.0 µM,11%
same,growth inhibition,[11]; at 33.0 µM,23%
same,growth inhibition,[11]; [18],66%
same,growth inhibition,[11]; at 50.0 µM,15.2%
same,growth inhibition,[11]; at 100.0 µM,97% (active)
same,growth inhibition,[12]; at 1.2 µM,-24%
same,growth inhibition,[12]; at 3.7 µM,-36%
same,growth inhibition,[12]; at 11.0 µM,-31%
same,growth inhibition,[12]; at 33.0 µM,-29%
same,growth inhibition,[12]; at 100.0 µM,85% (active)
same,growth inhibition,[13]; at 1.2 µM,6%
same,growth inhibition,[13]; at 3.7 µM,3%
same,growth inhibition,[13]; at 11.0 µM,-8%
same,growth inhibition,[13]; at 33.0 µM,25%
same,growth inhibition,[13]; at 100.0 µM,96% (active)
same,growth inhibition,[14]; at 1.2 µM,-15%
same,growth inhibition,[14]; at 3.7 µM,-23%
same,growth inhibition,[14]; at 11.0 µM,-24%
same,growth inhibition,[14]; at 33.0 µM,-17%
same,growth inhibition,[14]; at 100.0 µM,83% (active)
same,growth inhibition,[15]; [17],-9%
same,growth inhibition,[15]; [18],69%
same,growth inhibition,[15]; at 50.0 µM,44.6%
same,growth inhibition,[16]; at 1.2 µM,-3%
same,growth inhibition,[16]; at 3.7 µM,-5%
same,growth inhibition,[16]; at 11.0 µM,-12%
same,growth inhibition,[16]; at 33.0 µM,-6%
same,growth inhibition,[16]; at 100.0 µM,84% (active)
COc1cc2c(cc1O)[C@H](C)C(c1ccccc1OC)O2 (stereo partly drawn),growth inhibition,[1]; at 1.2 µM,-41%
same,growth inhibition,[1]; at 3.7 µM,-34%
same,growth inhibition,[1]; at 11.0 µM,-31%
same,growth inhibition,[1]; at 33.0 µM,-19%
same,growth inhibition,[1]; at 100.0 µM,96% (active)
same,growth inhibition,[2]; at 1.2 µM,-11%
same,growth inhibition,[2]; at 3.7 µM,-13%
same,growth inhibition,[2]; at 11.0 µM,-13%
same,growth inhibition,[2]; at 33.0 µM,-17%
same,growth inhibition,[2]; at 100.0 µM,96% (active)
same,growth inhibition,[3]; at 1.2 µM,-39%
same,growth inhibition,[3]; at 3.7 µM,-68%
same,growth inhibition,[3]; at 11.0 µM,-54%
same,growth inhibition,[3]; at 33.0 µM,-8%
same,growth inhibition,[3]; at 100.0 µM,19%
same,growth inhibition,[4]; at 1.2 µM,1%
same,growth inhibition,[4]; at 3.7 µM,5%
same,growth inhibition,[4]; at 11.0 µM,-4%
same,growth inhibition,[4]; at 33.0 µM,33%
same,growth inhibition,[4]; at 100.0 µM,97% (active)
same,growth inhibition,[5]; at 1.2 µM,-4%
same,growth inhibition,[5]; at 3.7 µM,-2%
same,growth inhibition,[5]; [17],-13%
same,growth inhibition,[5]; at 11.0 µM,-8%
same,growth inhibition,[5]; at 33.0 µM,4%
same,growth inhibition,[5]; [18],4%
same,growth inhibition,[5]; at 50.0 µM,15.5%
same,growth inhibition,[5]; at 100.0 µM,96% (active)
same,growth inhibition,[6]; at 1.2 µM,-27%
same,growth inhibition,[6]; at 3.7 µM,-15%
same,growth inhibition,[6]; [17],-44%
same,growth inhibition,[6]; at 11.0 µM,-20%
same,growth inhibition,[6]; at 33.0 µM,6%
same,growth inhibition,[6]; [18],13%
same,growth inhibition,[6]; at 50.0 µM,17.6%
same,growth inhibition,[6]; at 100.0 µM,95% (active)
same,growth inhibition,[7]; at 1.2 µM,-7%
same,growth inhibition,[7]; at 3.7 µM,-11%
same,growth inhibition,[7]; at 11.0 µM,-11%
same,growth inhibition,[7]; at 33.0 µM,7%
same,growth inhibition,[7]; at 100.0 µM,96% (active)
same,growth inhibition,[8]; [17],-16%
same,growth inhibition,[8]; [18],59%
same,growth inhibition,[8]; at 50.0 µM,68%
same,growth inhibition,[9]; at 1.2 µM,14%
same,growth inhibition,[9]; at 3.7 µM,9%
same,growth inhibition,[9]; at 11.0 µM,5%
same,growth inhibition,[9]; at 33.0 µM,18%
same,growth inhibition,[9]; at 100.0 µM,97% (active)
same,growth inhibition,[10]; [17],26%
same,growth inhibition,[10]; [18],24%
same,growth inhibition,[10]; at 50.0 µM,29.9%
same,growth inhibition,[11]; at 1.2 µM,24%
same,growth inhibition,[11]; at 3.7 µM,32%
same,growth inhibition,[11]; [17],20%
same,growth inhibition,[11]; at 11.0 µM,22%
same,growth inhibition,[11]; at 33.0 µM,55%
same,growth inhibition,[11]; [18],81% (active)
same,growth inhibition,[11]; at 50.0 µM,62.4%
same,growth inhibition,[11]; at 100.0 µM,97% (active)
same,growth inhibition,[12]; at 1.2 µM,-26%
same,growth inhibition,[12]; at 3.7 µM,-32%
same,growth inhibition,[12]; at 11.0 µM,-26%
same,growth inhibition,[12]; at 33.0 µM,-4%
same,growth inhibition,[12]; at 100.0 µM,96% (active)
same,growth inhibition,[13]; at 1.2 µM,17%
same,growth inhibition,[13]; at 3.7 µM,24%
same,growth inhibition,[13]; at 11.0 µM,-2%
same,growth inhibition,[13]; at 33.0 µM,47%
same,growth inhibition,[13]; at 100.0 µM,97% (active)
same,growth inhibition,[14]; at 1.2 µM,-10%
same,growth inhibition,[14]; at 3.7 µM,-17%
same,growth inhibition,[14]; at 11.0 µM,-12%
same,growth inhibition,[14]; at 33.0 µM,10%
same,growth inhibition,[14]; at 100.0 µM,96% (active)
same,growth inhibition,[16]; at 1.2 µM,-9%
same,growth inhibition,[16]; at 3.7 µM,-22%
same,growth inhibition,[16]; at 11.0 µM,11%
same,growth inhibition,[16]; at 33.0 µM,20%
same,growth inhibition,[16]; at 100.0 µM,94% (active)
